The results in this text go back to the antibiotic and cytotoxicity screens of Wong et al. (2023).

The campaign covered roughly 39,000 compounds. About 3,300 (8.5%) were called active. What follows is part of a selection rich in actives, with near analogues and random picks from the rest.

The test system of this experiment is HepG2. The experiment can be described thus: cytotoxicity call (relative viability < 0.9). Conditions: 10 µM.
Regarding `CO[C@@H]1CN(C)C(=O)c2cc(NS(=O)(=O)c3cn(C)cn3)ccc2OC[C@H](C)N(CC2CC2)C[C@@H]1C`, the cytotoxicity call was “inactive”.
With `C[C@H]1CN([C@@H](C)CO)C(=O)c2c(c3ccccc3n2C)-c2ccccc2CO[C@H]1CN(C)C(=O)Nc1cccc(C(F)(F)F)c1` the entry was “inactive”; with `Nn1c([C@@H](O)c2ccccc2)n[nH]c1=S`, “inactive”.
The same measure for `COC(=O)C1=C(C)NC(C)=C(C(=O)OCC(C)C)C1c1ccccc1[N+](=O)[O-]` (configuration not stated): “inactive”.
With `CC(C)NC(=O)N(C)C[C@H]1Oc2ccc(NS(=O)(=O)c3ccc(Cl)cc3)cc2C(=O)N([C@H](C)CO)C[C@@H]1C` the entry was “inactive”; with `Cc1noc(C)c1NC(=O)N(C)C[C@@H]1Oc2ccc(NC(=O)Nc3cccc4ccccc34)cc2C(=O)N([C@H](C)CO)C[C@@H]1C`, “inactive”.
Regarding `C[C@H](CO)N1C[C@H](C)[C@H](CN(C)Cc2ccccc2)OCCCC[C@H](C)Oc2ccc(NC(=O)Nc3ccc(C(F)(F)F)cc3)cc2C1=O`, the cytotoxicity call is “active”.
The same measure for `Cn1cccc1C(=O)NCc1cn2c(n1)CN(S(C)(=O)=O)CC2`: “inactive”; for `C[C@@H]1CCCCO[C@@H](CN(C)S(=O)(=O)c2cccs2)[C@@H](C)CN([C@H](C)CO)C(=O)c2cc(NS(=O)(=O)c3cn(C)cn3)ccc2O1`: “inactive”.
As for `O=C(O)c1cc(O)ccc1O` [listing 2 of 2 here], the cytotoxicity call is “inactive”.
The same measure for `COc1cccc(NC(=O)N(C)C[C@H]2Oc3cc(C#CC4(O)CCCC4)ccc3S(=O)(=O)N([C@@H](C)CO)C[C@@H]2C)c1`: “inactive”.
For the compound `C[C@H](CO)N1C[C@H](C)[C@H](CN(C)C(=O)c2ccncc2)Oc2cc(C#C[C@@H](C)O)ccc2S1(=O)=O`, the cytotoxicity call is “inactive”.
With `COc1ccc(CN(C)C[C@@H]2Oc3c(NS(=O)(=O)c4cn(C)cn4)cccc3C(=O)N([C@@H](C)CO)C[C@H]2C)cc1` the entry was “inactive”.
With `COc1ccc(S(=O)(=O)Nc2ccc3c(c2)CC(=O)N([C@H](C)CO)C[C@@H](C)[C@H](CN(C)CC2CC2)O3)cc1` the entry was “inactive”.
With `Cc1ccc(S(=O)(=O)Nc2ccc3c(c2)C(=O)N([C@@H](C)CO)C[C@H](C)[C@@H](CN(C)S(C)(=O)=O)O3)cc1` the entry was “inactive”.
For `O=[N+]([O-])c1ccc2nc(CO)[nH]c2c1`, the cytotoxicity call was “inactive”.
With `C[C@H](CO)N1C[C@H](C)[C@H](CN(C)C(=O)NC2CCCCC2)OCCCC[C@H](C)Oc2ccc(NC(=O)c3ccncc3)cc2C1=O` the entry was “inactive”; with `NC1=NCCN1CC(=O)O`, “active”; with `COc1ccc(S(=O)(=O)N(C)C[C@@H]2Oc3ccc(N(C)C)cc3C(=O)N([C@@H](C)CO)C[C@H]2C)cc1`, “active”.
With `Cc1cc(C(=O)Nc2cccc3c2O[C@H](CN(C)S(=O)(=O)c2ccc(Cl)cc2)[C@@H](C)CN([C@H](C)CO)C3=O)n(C)n1` the entry was “inactive”; with `C[C@H](CO)N1C[C@H](C)[C@@H](CN(C)C(=O)C2CCOCC2)Oc2cc(-c3ccc(C(=O)N(C)C)cc3)ccc2S1(=O)=O`, “inactive”; with `Cc1cc(C(=O)Nc2cccc3c2O[C@H](CN(C)S(=O)(=O)c2c(C)noc2C)[C@H](C)CN([C@@H](C)CO)C3=O)n(C)n1`, “inactive”.
With `O=C(C[C@H]1C=C[C@@H](NC(=O)c2cccnc2)[C@@H](CO)O1)NCCN1CCCCC1`, the cytotoxicity call is “inactive”.
With `CC(C)CC#Cc1cnc2c(c1)C(=O)N([C@@H](C)CO)C[C@@H](C)[C@H](CN(C)S(=O)(=O)c1cccs1)O2` the entry was “inactive”; with `COc1cc(O)cc(O)c1C(=O)c1ccccc1`, “active”; with `C[C@@H]1CN([C@H](C)CO)C(=O)Cc2cc(NS(=O)(=O)c3ccccc3)ccc2O[C@@H]1CN(C)Cc1ccc(Cl)c(Cl)c1`, “active”.
Regarding `CO[C@H]1CN(C)C(=O)c2ccc(NS(=O)(=O)c3cn(C)cn3)cc2OC[C@H](C)N(CC2CC2)C[C@@H]1C`, the cytotoxicity call was “inactive”.
With `C[C@H](CO)N1C[C@H](C)[C@H](CN(C)S(=O)(=O)c2ccc(-c3ccccc3)cc2)OCc2cn(nn2)CCCC1=O` the entry was “inactive”; with `C[C@@H]1CN([C@H](C)CO)C(=O)c2cccc(NS(=O)(=O)c3ccccc3)c2O[C@H]1CN(C)Cc1ccc(-c2ccccc2)cc1`, “inactive”.
The same measure for `COc1ccc(NC(=O)Nc2cccc3c2O[C@@H](CN(C)Cc2ccc(-c4ccccc4)cc2)[C@H](C)CN([C@H](C)CO)C3=O)cc1`: “active”; for `COc1ccc(NC(=O)Nc2cccc3c2O[C@H](CN(C)C(=O)Nc2cccc4ccccc24)[C@H](C)CN([C@H](C)CO)C3=O)cc1`: “active”.
With `CC(C)(C)c1nc(-c2cccc(NS(=O)(=O)c3c(F)cccc3F)c2F)c(-c2ccnc(N)n2)s1`, the cytotoxicity call is “inactive”.
With `Cc1ccc(-c2ccc3c(c2)O[C@H](CN(C)C(=O)CN(C)C)[C@@H](C)CN([C@H](C)CO)S3(=O)=O)cc1` the entry was “inactive”.
With `CNC1C(OC2C(OC3C(O)C(O)C(NC(=N)N)C(O)C3NC(=N)N)OC(C)C2(O)C=O)OC(CO)C(O)C1O.O=S(=O)(O)O` (configuration not stated) [STREPTOMYCIN SULFATE [5mM; 10% aq DMSO + 5mM ethanolamine] ] the entry was “inactive”; with `CO[C@H](CN(C)C(=O)c1ccc2c(c1)OCO2)[C@H](C)CN([C@@H](C)CO)S(=O)(=O)c1ccc(C)cc1`, “inactive”.
The same measure for `COc1ccc(S(=O)(=O)Nc2ccc3c(c2)C(=O)N([C@H](C)CO)C[C@H](C)[C@@H](CN(C)C(=O)Nc2cccc4ccccc24)OCCCC[C@@H](C)O3)cc1`: “inactive”; for `COc1ccc(NC(=O)N(C)C[C@H]2OCCCC[C@@H](C)Oc3ccc(NC(=O)Nc4ccc(C(F)(F)F)cc4)cc3C(=O)N([C@H](C)CO)C[C@H]2C)cc1`: “active”; for `O=C(O)c1cc(O)ccc1O` [listing 1 of 2 here]: “inactive”.
Regarding `COc1ccc(NC(=O)N(C)C[C@@H]2OCCCC[C@H](C)Oc3ccc(NS(=O)(=O)c4ccc(Cl)cc4)cc3C(=O)N([C@H](C)CO)C[C@@H]2C)cc1`, the cytotoxicity call is “inactive”.
Turning to `COc1ccc(CNCC(=O)O)cc1`, the cytotoxicity call was “inactive”.
`CO[C@@H]1[C@H](O)[C@@H](CO)O[C@H]1n1cc(C)c(N)nc1=O`: the cytotoxicity call was “inactive”.
Consider `COc1cccc(-c2ccc3c(c2)O[C@H](CN(C)Cc2cncnc2)[C@H](C)CN([C@@H](C)CO)S3(=O)=O)c1`, for which the cytotoxicity call was “inactive”.
Regarding `C[C@H](CO)N1C[C@H](C)[C@@H](CN(C)CC2CC2)Oc2c(NS(=O)(=O)c3ccccc3)cccc2C1=O`, the cytotoxicity call was “inactive”.
The same measure for `CCC(=O)N[C@H]1CC[C@H](CC(=O)OC)O[C@@H]1CO`: “inactive”.
The same measure for `C[C@H]1CN([C@@H](C)CO)C(=O)Cc2cc(NC(=O)Nc3cccc4ccccc34)ccc2O[C@@H]1CN(C)C(=O)NC1CCCCC1`: “inactive”; for `COc1ccc2nc(Cl)sc2c1`: “inactive”.
With `O=C1NC2=C(C(=O)OC2)[C@H](c2ccccc2)N1`, the cytotoxicity call was “active”.
With `N[C@@H](CSCc1ccccc1Cl)C(=O)O` the entry was “inactive”; with `O=C(Cc1ccncc1)Nc1ccc2c(c1)[C@@H]1C[C@H](CC(=O)N3CCc4ccccc4C3)O[C@H](CO)[C@@H]1O2`, “inactive”; with `COc1ccc([Si](C)(C)[C@H]2[C@H](CCO)O[C@@]3(C(=O)N(Cc4ccc(N5C(=O)c6ccccc6Oc6ccccc65)cc4)c4ccccc43)[C@@H]2C)cc1`, “active”.
With `Cc1ccc(S(=O)(=O)N(C)C[C@@H]2Oc3ncc(C#CCC(C)C)cc3C(=O)N([C@@H](C)CO)C[C@H]2C)cc1`, the cytotoxicity call was “active”.
For the compound `COC(=O)CC[C@H]1CCCNC1`, the cytotoxicity call is “inactive”.
The same measure for `C[C@H](CO)N1C[C@H](C)[C@@H](CN(C)Cc2ccc(C(F)(F)F)cc2)OCCCC[C@H](C)Oc2ccc(NS(=O)(=O)c3ccc(Cl)cc3)cc2C1=O`: “inactive”; for `CN(C)C(=O)c1ccc(-c2ccc3n(c2=O)C[C@H]2[C@H](CO)[C@@H](C(=O)NCCc4ccccc4)N[C@@H]32)cc1`: “inactive”; for `C[C@H]1CC/C=C\[C@H]2O[C@@]34C=CCN(CCN5CCOCC5)C(=O)[C@H]3N(CCO)C(=O)[C@@H]4[C@@H]2C(=O)O1`: “inactive”.
With `COC(=O)c1c(C(=O)OC)c2n(c(=O)c1-c1ccccc1)[C@@H]1c3ccccc3O[C@@](CO)([C@@H]1CO)N2C` the entry was “inactive”.
Take `C[C@@H]1CN([C@H](C)CO)C(=O)c2cc(NC(=O)CCCN(C)C)ccc2O[C@@H](C)CCCCO[C@H]1CN(C)Cc1ccc(C(F)(F)F)cc1`: the cytotoxicity call was “inactive”.
In the case of `C[C@H](CO)N1C[C@H](C)[C@@H](CN(C)Cc2ccncc2)Oc2c(NC(=O)c3ccncc3)cccc2C1=O`, the cytotoxicity call is “inactive”.
For the compound `CCOC(=O)[C@H]1C/C=C/C[C@H](C(=O)OCC)C(=O)O[C@H]2[C@@H](OC)O[C@H](CO)[C@@H](OC(=O)Nc3ccccc3)[C@@H]2OC1=O`, the cytotoxicity call was “inactive”.
With `C[C@@H]1CCCCO[C@@H](CN(C)Cc2ccc3c(c2)OCO3)[C@H](C)CN([C@H](C)CO)C(=O)c2cc(NC(=O)NC3CCCCC3)ccc2O1` the entry was “inactive”.
For `C[C@@H]1CCCCO[C@@H](CN(C)S(=O)(=O)c2ccc(Cl)cc2)[C@@H](C)CN([C@H](C)CO)C(=O)c2cc(NC(=O)C3CCCCC3)ccc2O1`, the cytotoxicity call is “inactive”.
The same measure for `Cc1ccc(S(=O)(=O)Nc2ccc3c(c2)C(=O)N([C@@H](C)CO)C[C@H](C)[C@H](CN(C)S(=O)(=O)c2ccc(C)cc2)OCCCC[C@H](C)O3)cc1`: “active”.
With `O=C(C[C@H]1CC[C@@H]2[C@H](COC[C@@H](O)CN2C(=O)Nc2ccc(Cl)c(Cl)c2)O1)NCc1ccc(Cl)c(Cl)c1` the entry was “inactive”; with `COc1cc(CN2CCC(C(=O)N[C@@H](c3ccc(F)cc3)c3ccc4ccccc4n3)CC2)cc(OC)c1`, “active”; with `C[C@@H]1CCCCO[C@@H](CN(C)Cc2ccccc2)[C@H](C)CN([C@H](C)CO)C(=O)c2cc(NC(=O)c3ccccc3)ccc2O1`, “inactive”.
With `Cc1noc(C)c1NC(=O)N(C)C[C@@H]1Oc2ccc(NS(=O)(=O)c3ccccc3)cc2C(=O)N([C@@H](C)CO)C[C@H]1C` the entry was “inactive”.
In the case of `COc1ccc(CN(C)C[C@@H]2Oc3ccc(NC(=O)Nc4cccc5ccccc45)cc3CC(=O)N([C@H](C)CO)C[C@@H]2C)cc1`, the cytotoxicity call is “inactive”.
